Compound activity deposited in PubChem by National Center for Advancing Translational Sciences (NCATS).
FMDV inh: High Throughput Screening for Foot and Mouth Disease Virus Antivirals; 410,000 tested, 1.2% active; FMDV antiviral cell-based qHTS; Potency, µM (highest dose often 57.9 µM), for inactives: top-dose activity change, negative = inhibition, most hits filed as inhibitors; calls by dose curve; tested in HEK293T cells; further: read-out not given here; potency means the concentration at half of the fitted maximal effect; on the % scale 0 is the no-effect control and ±100 the full control effect; nearly all actives have a fitted effect of over 45% in size
Sm TGR block: qHTS Assay for the Inhibitors of Schistosoma Mansoni Peroxiredoxins; Potency, µM (highest dose often 114 µM), inactives show at the highest dose activity change, negative = inhibition, usual class: inhibitors; 360,000 tested, 3% active; purified TGR, DTNB reduction, TNB absorbance 405 nm; Schistosoma mansoni thioredoxin glutathione reductase (TGR), Q962Y6; active means well fitted inhibition curve with a large enough effect; inconclusive means small, poorly fitted or top-dose-only effect; inactive means no such curve, though single readings can be large or run the other way; further: potency means the concentration at half of the fitted maximal effect; on the % scale 0 is the no-effect control and ±100 the full control effect; nearly all actives have a fitted effect of over 60% in size
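Kinetic colorimetric format: TGR-catalysed, NADPH-driven DTNB reduction monitored via TNB absorbance. Enzyme dispensed at 20 nM; compound exposure 15 min at room temperature before reaction start.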
Shiga toxin inh: A qHTS for Small Molecule Inhibitors of Shiga Toxin; 290,000 tested, 9.2% active; Vero cells, Shiga toxin protein synthesis inhibition reporter; inhibition, % at 38.7 µM; AID 2315, 2010; in the data active means inhibition mostly above about 28%, no sharp cut-off; inactive means mostly below about 43%; further: 0% is about no effect
CHX counter: Cycloheximide Counterscreen for Small Molecule Inhibitors of Shiga Toxin. cell reporter, cycloheximide protein synthesis inhibition counterscreen. max response, %. 300,000 tested, 12% active. AID 2314, 2010; in the data active means max response mostly above about 13%, no sharp cut-off; inactive means mostly below about 14%; further: read at 38.3 µM for the half of the compounds with a filed dose; 0% is about no effect
* marks the source's active call; other numbers are inactive results; ? = inconclusive; nt = not tested or not shown. Most compounds without a hit are left out; they make up all but 12% or so of the library.

SMILES	FMDV inh	Sm TGR block	Shiga toxin inh	CHX counter
COC(=O)COc1cccc(NC(=O)c2ccc(C)cc2)c1	-3%	14%	22	-2
CCCn1c(N)c(C(=O)CSc2nc3ccccc3s2)c(=O)[nH]c1=O	?	4%	61*	15
O=C(Nc1ccc2ccccc2c1)c1cccc([N+](=O)[O-])c1	37%	19%	74*	20*
Cc1ccnc(NC(c2ccccc2)c2ccc3cccnc3c2O)c1 (stereo not given)	-13%	nt	nt	nt
CC(=O)OCc1c(C(F)(F)F)nn(C)c1Oc1ccccc1	6%	-5%	-3	-4
COc1ccc(-c2noc(CSc3ccccc3)n2)cc1OC	27%	5%	67*	39*
O=C(CNc1ccc(F)cc1)c1ccccc1	49%	nt	52	23*
Cc1ccc(-c2nc(-c3cc4c([nH]c3=O)CC(C)(C)CC4=O)sc2C)cc1	1%	-20%	nt	nt
CC(=O)OCC(=O)N1N=C(c2ccc3ccccc3c2)CC1c1ccccc1 (stereo not given)	4%	-17%	67	33*
CCN1CCN(c2nc(Nc3cccc(OC)c3)nc(N)c2[N+](=O)[O-])CC1	-28%	3%	-10	-7
CC1(C)Cc2c(C#N)c(OCC(=O)c3ccccc3)nc(-c3ccoc3)c2CO1	-18%	-2%	25	4
CCCOc1ccc(C2=NC(c3ccc(F)cc3)=Nc3ccc(OC)cc3N2)cc1	17%	1%	nt	nt
CCOc1nc(C)ccc1-c1noc(CC)n1	21%	-5%	-2	-3
Cn1cc(C(=O)NS(=O)(=O)Nc2ccc(Br)cn2)c2ccccc21	32%	-12%	22*	26*
Cc1ccc(CN(C)C(=O)CC2C(=O)NCCN2CC2CCCCC2)cc1 (stereo not given)	-17%	?	2	1
COc1ccc(CCNC(=O)c2cc3c(=O)[nH]c4ccc(C)cc4c3s2)cc1OC	-17%	-5%	nt	nt
COc1ccccc1OCCOc1ccc(C(=O)c2ccccc2)cc1	?	7%	8	7
Cc1ccccc1NC(=O)OCc1ccccc1	30%	-16%	59*	28*
O=C(CC1CCCCC1)c1c(O)c2ccccc2oc1=O	8%	50µM*	-14	-1
COc1ccc(C(=O)c2ccccc2)cc1	22%	-5%	45	31*
Cc1cccc(-n2ncc3c(NCc4ccc5c(c4)OCO5)ncnc32)c1	2%	0%	97*	18*
CCC1CCCCN1C(=O)CSc1nc(-c2ccc(OC)cc2)cc(C(F)(F)F)n1 (stereo not given)	?	4%	nt	nt
COc1ccc(/C=C/C(=O)OC2CCCN(C)C2)cc1 (stereo not given)	3%	-4%	48*	26*
Cc1cc(NC(=O)CC2CCCC2)n(-c2nc3ccccc3[nH]2)n1	-27%	22µM*	-12	3
CNc1nc(-c2ccc3c(c2)CCN3C(=O)c2ccc(F)cc2)cs1	2%	-6%	91*	45*
SMILES	FMDV inh	Sm TGR block	Shiga toxin inh	CHX counter
CC(C)(C)OC(=O)N1Cc2ccccc2C[C@H]1C(=O)NCC(=O)Nc1ccc2c(c1)OCCO2	?	-19%	114*	52*
COc1ccc2cc(C(c3nnnn3Cc3ccc(F)cc3)N3CCCCCC3)c(=O)[nH]c2c1 (stereo not given)	-8%	16µM*	35	-2
Cc1ccc(CN2CCc3nc(N4CCN(C)CC4)ncc3C2)s1	-11%	18%	nt	nt
O=c1nc(/C=C/c2ccc(O)c(O)c2)oc2ccccc12	-9%	-35%	38	25*
O=C(NCCCN1CCOCC1)c1cc(-c2ccccc2)on1	80%	5%	137*	13*
Cc1cccc(C(=O)Nc2ccccc2OCc2cc(=O)n3cc(C)ccc3n2)c1	-26%	1%	nt	nt
CCOc1cccc(C(=O)NC(=S)Nc2cccnc2)c1	42%	45µM*	80*	38*
COC(=O)c1nn(-c2ccc3c(c2)CCN3C(C)=O)cc1O	8.9µM*	-1%	-36	-11
CCOc1ccc(-c2nc3c(c(CC)nn3-c3ccccc3)c3cc(OC)c(OC)cc23)cc1	-21%	4%	nt	nt
COc1ccccc1CNc1ncnc2c1nnn2C	3%	-2%	nt	nt
Cc1ccc2c(c1)-c1c(cnn1CC(=O)N1CCN(c3cc(C)ccc3C)CC1)CO2	?	15%	nt	nt
CCOc1ccc(CCNC(=O)COC(=O)/C=C/c2ccc(C)o2)cc1OCC	-19%	50µM*	-1	11
Nc1nn(-c2ccccc2)c(N)c1N=Nc1ccccc1	-13%	-2%	102*	51*
CCOC(=O)C1C(c2cc(OC)c(O)c(OC)c2)NC(=S)NC1(O)C(F)(F)F (stereo not given)	-19%	-14%	-7	0
Nc1nonc1-c1nc2ccccc2[nH]1	6%	?	23	9
O=C(CNC(=O)c1ccccc1F)NCCN1C(=O)S/C(=C\c2ccccc2Cl)C1=O	-1%	20%	-21	10
CN(C)CC/C=C1/c2ccccc2Sc2c(O)cc(Cl)cc21	-6%	-23%	20	-4
O=C(Nc1ccc(C(F)(F)F)cc1)c1ccc2ncsc2c1	13%	-14%	156*	35*
COc1cc(C2=N/C(=C\c3ccccc3)C(=O)O2)cc(OC)c1OC	-12%	nt	nt	nt
Nc1nc(COc2ccc(Cl)cc2)cs1	32%	4%	65*	33*
O=C(c1ccco1)N1CCN(c2nc3c(F)cc(F)cc3s2)CC1	-5%	-4%	nt	nt
COc1ccc(CCNC(=O)Cn2c(=O)nc(-c3ccccc3F)c3cc(Cl)ccc32)cc1OC	24%	5%	nt	nt
CCN(C(=O)c1nn(-c2ccc(OC)c(Cl)c2)c(=O)c2c1c1ccccc1n2C)c1cccc(C(F)(F)F)c1	0%	-7%	nt	nt
Cc1cccc(NC(=O)c2cc(-c3c(C)cc(C)cc3O)n[nH]2)c1	26%	-1%	51*	28
Cc1noc2ncnc(Sc3ccccc3Cl)c12	40µM*	?	-26	-2
SMILES	FMDV inh	Sm TGR block	Shiga toxin inh	CHX counter
CC(C)c1c(C(=O)NCc2cccnc2)cnn1-c1nccc(-c2cccs2)n1	-17%	nt	nt	nt
CCOc1ccc(C(=O)CC(Sc2ccc(C)cc2)C(=O)O)cc1 (stereo not given)	-11%	3.2µM*	17	-1
Cc1cccc2c1cnn2C(=O)Nc1ccccc1Br	64%	-5%	12	2
O=C(O)C(Oc1ccc2ccc(=O)oc2c1)c1ccccc1 (stereo not given)	-1%	nt	nt	nt
CCn1ccc2cc(S(=O)(=O)N3CCC(C(=O)NCCc4ccc(SC)cc4)CC3)ccc21	-19%	0%	nt	nt
Fc1ccc(-c2cc(C(F)(F)F)nc(NCc3ccccc3)n2)cc1	-32%	8%	nt	nt
C=CCN1N=C(/C=C/c2ccccc2)CCC1=O	19%	10%	51	20*
COc1ccc(CCN)cc1O	-12%	nt	nt	nt
O=c1[nH]c2cc3c(cc2cc1C(c1nnnn1CC1CCCO1)N1CCCC1)OCO3 (stereo not given)	8%	20%	24	7
